Measurements as given in ChEMBL document CHEMBL3988442, “University of Dundee, Small-Polar-MMV Screening Library” (2021).
In all, about 48,000 compounds went through this assay and about 13,000 (27%) showed an effect of 50% or more. This is one part of the list.

What follows are compounds tested on Wolbachia pipientis (assay: Anti-Wolbachia Cell-Based Screen). Conditions: 5 µM.
Assay type: functional
Set-up: scale not given: in the data most compounds retested in dose-response had high values

SMILES | Percent Effect [%]
O=C(C[C@H]1[C@H]2CN(C(=O)CO)C[C@@H]12)Nc1cccnc1 | 10.82
CNc1ccnc(N(C)Cc2cc(-c3cccs3)n[nH]2)n1 | 8.932
CO[C@H]1CN(Cc2cccc(C#N)c2)[C@@H]2COC[C@H]12.O=C(O)C(F)(F)F | -6.68
NCC1CCC2(CCN(C(=O)c3ccccn3)CC2)CO1.O=C(O)C(F)(F)F.O=C(O)C(F)(F)F (centres undefined) | 112.6
COc1ccc(CN2CC(O)CN(C(=O)CC(C)C)CC2=O)cc1 (centres undefined) | 135.2
O=C(NCC1CC1)C1CN(c2ncccn2)Cc2ccnn2C1.O=C(O)C(F)(F)F.O=C(O)C(F)(F)F (centres undefined) | 106
COC1CCCN(C(=O)Nc2nc(C)n(C)n2)C1 (centres undefined) | -6.454
COCCN1C(=O)CO[C@H]2CN(S(=O)(=O)c3ccccc3)C[C@H]21 | 1.954
CN(c1ccncn1)C1CC2(CCN(C(=O)c3cncs3)C2)C1 (centres undefined) | 101.7
CC(C)c1cc(NCC(C)N2CCCC2)n2nccc2n1 (centres undefined) | -22.52
CS(=O)(=O)N1CCC(c2nnc3ccc(C(=O)N4CCCC4)cn23)C1 (centres undefined) | -3.487
Cc1ccc(C)c(C(NC(=O)C(C)(C)C)c2cccnc2)c1 (centres undefined) | 4.189
Cc1nc(NC(=O)N2CCCC(N(C)C)C2)nn1C (centres undefined) | -14.3
Cc1cc(CN(C)C(=O)NC(C)c2nncn2C)no1 (centres undefined) | 1.763
O=C(CC1OCCc2ccsc21)NCC1CC1 (centres undefined) | -1.416
Cc1ccc(CN2CCC3(CC2)CCN(Cc2ccoc2)CC3)cc1.O=C(O)C(F)(F)F.O=C(O)C(F)(F)F | 17.41
COc1ncc(C2(O)CCN(Cc3ccc(F)c(F)c3)CC2)c(OC)n1.Cl | 122.5
CCc1ncc(C(=O)N2CCN(c3nc(C)cc(OC)n3)CC2)s1 | -13.57
c1csc(CN2CCC3(CC2)COCCN3CC2CC2)n1 | -11.56
O=C(CC1CCCC1)N1CCC(c2noc(-c3ccccn3)n2)CC1 | 138.8
Cc1ccc(O[C@@H]2C[C@H]3CN(C(=O)c4cnccn4)CCN3C2)cc1.O=C(O)C(F)(F)F | -2.389
O=C(c1ccccc1)N1CCCC(Nc2ccc(F)cc2)C1 (centres undefined) | -11.95

SMILES | Percent Effect [%]
CCc1nncn1CCNC(=O)Nc1ccc(OC)c(C)c1 | -6.777
CN(C(=O)Cn1nc(-c2ccc(F)cc2)oc1=O)C1CCS(=O)(=O)C1 (centres undefined) | -25.19
CCC(C(=O)NCc1csc(N2CCOCC2)n1)n1cccn1 (centres undefined) | 4.05
Cc1nnc(CCNC(=O)C2CC(=O)N(C(C)(C)C)C2)s1 (centres undefined) | -24.96
CC(C)N1CCC(Cc2cncc(-c3cccc(C(=O)O)c3)n2)CC1 | 108.9
CCCN(Cc1ccccc1)Cn1nc(C)c2c(C)onc2c1=O | 10.45
O=C(c1cc(Cl)c2c(c1)OCO2)N1CCN(c2nccs2)CC1 | -12.71
CC(C)Cc1cc(NC(=O)N2CCC(Oc3cccnc3)C2)n(C)n1 (centres undefined) | -4.031
O=C(O)C(F)(F)F.O=C(c1ccsc1)N1CCC2(CCN(Cc3ccccn3)C2=O)C1 (centres undefined) | 124
Cl.NC[C@H]1CC[C@H](c2c(C(N)=O)sc3ccccc32)CC1 | 138.4
CCOc1ccc(-c2nc(C(=O)NCC3CCOC3)cs2)cc1 (centres undefined) | 120.1
COc1ccc([C@@H]2C[C@H](NC(C)=O)C[C@H](Cc3ccccc3)O2)cn1 | -17
COCC1CN(Cc2sccc2C)Cc2nnn(CC3CC3)c21.O=C(O)C(F)(F)F (centres undefined) | 8.391
Cc1ccc(CN2CCC3(CCCC(=O)N3)CC2)s1.O=C(O)C(F)(F)F | -45.29
CC(=O)NCc1ccc(S(=O)(=O)NC(=O)c2ccc3c(c2)CCO3)s1 | -11.39
CC(O)CN1CCN(C(=O)CN(C)c2ccc(Cl)cn2)CC1 (centres undefined) | -12.66
COc1ccc(OCC(=O)NC(C)c2ccc(F)cc2)c(C(=O)O)c1 (centres undefined) | -8.723
CCN(C)S(=O)(=O)N1CCCC1CC(=O)c1cccs1 (centres undefined) | 13.08
CCC(CO)N(Cc1ccccn1)C(=O)c1ccc(C)c(Cl)c1 (centres undefined) | -8.3
CN(C)S(=O)(=O)c1ccc(CNC(=O)c2cn3c(n2)CNCC3)cc1 | -2.346
CN(CCc1cnn(C)c1)C(=O)C(c1ccccc1F)N(C)C (centres undefined) | -8.573
CN1C(=O)CO[C@H](c2ccc(NC(=O)Cc3cccs3)cc2)[C@H]1CO | -17.64

SMILES | Percent Effect [%]
O=C(O)C(F)(F)F.O=C(c1ccnnc1)N1C[C@H](Oc2ccccn2)[C@H]2OCCC[C@H]21 | 96.83
O=C(CCc1cc2n(n1)CCCN(C(=O)[C@H]1CCCO1)C2)NC1CC1 | 170.3
O=C(O)c1ccc2c(c1)C1(CCCCC1)CN2C(=O)c1cccc(F)c1 | -4.529
Cc1ncc(CN2CCCC2c2ccc(C(=O)NCc3ccoc3)s2)s1 (centres undefined) | 9.292
CS(=O)(=O)NC[C@]12COC[C@H]1CN(C(=O)Cc1ccccc1F)C2 | 6.41
CCOCC(=O)N1CCC(c2nccn2Cc2cscn2)CC1 | -5.535
CCc1nc(CN(C)C(=O)CSC)no1 | 99.89
COc1nn(C)c2c1CCCN(S(=O)(=O)c1cccs1)C2 | 2.697
COc1ccc(CN2CC[C@H]3O[C@@H](C(=O)NCC4CC4)CC[C@H]32)cc1.O=C(O)C(F)(F)F | 93.13
NS(=O)(=O)c1ccc(NCc2ccccc2)cc1C(F)(F)F | 11.93
Fc1cccc2ncnc(NCC3(N4CCOCC4)CCSC3)c12 (centres undefined) | -8.869
CN(CCN1CCN(c2ccccc2)CC1)C(=O)Nc1ccccn1 | -17.55
CCS(=O)(=O)c1ncc(CN(C)Cc2ccccn2)n1CCOC | -6.84
Cc1ccsc1CN1CC[C@H]2OCC[C@@]2(C(=O)N2CCCO2)C1.O=C(O)C(F)(F)F | 103.7
Cc1ccc(S(=O)(=O)NC(=O)C2(c3ccc(F)cc3)CCC2)c(C)c1 | 80.83
O=C1CC2(CCN(CC3CCOC3)CC2)CN1Cc1cc(F)cc(F)c1 (centres undefined) | 4.353
CCO[C@H]1CO[C@@]2(CCCN(C(=O)c3ccc(OC)c(F)c3)C2)C1 | -0.1252
COc1cccc(CN(C)C(C)c2nccs2)c1OCCn1ccnc1 (centres undefined) | -3.505
CN(CCc1ccncc1)CC1CCCN1c1cccnn1 (centres undefined) | 116.4
COc1ccc(-n2nc(C3CC3)nc2CCn2cnnn2)cc1 | -7.711
